In PubChem BioAssay one finds composite z-score, composite Z-score and z-score data, which are given here for five compounds.

In assay [1] the target is Albumin (Bos taurus) (UniProt P02769). Description: bovine serum albumin binders on microarray, profiling panel, artefact control for SMM control protein annotation, biochemical, small-molecule microarray, Alexa647 label, 635/667 nm fluorescence (AID 1118).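 Further: score merges 667 nm emission intensity and signal-to-noise per printed compound spot.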 Conditions: BSA-A647 binding, fluorescence 635 nm, higher = more signal.
A short description of assay [2]: small-molecule microarray binders of probe aXIP, primary screen, biochemical, NeuroSMM set, 635/667 nm fluorescence (AID 1119).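 Further: probe is the protein aXip251-270 applied at 1 µg/mL to compound-printed slides; binding of probe to printed compounds measured as 667 nm fluorescence plus signal to noise.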 To be noted: higher = more signal, called active from +8 up or from −8 down.
Assay [3] in a line: small-molecule binders of probe aNOTCH3, primary screen, biochemical, small-molecule microarray, 635/667 nm fluorescence (AID 1120).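 Further: probe is a biotin-tagged antibody raised against NOTCH3 rather than NOTCH3 protein; score merges spot fluorescence near 667 nm with spot signal to noise.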 Conditions: higher = more signal.
The nature of assay [4]: small-molecule binders of probe aNOTCH2, primary screen, biochemical, small-molecule microarray, 635/667 nm fluorescence (AID 1121).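 Further: score merges feature fluorescence read at 667 nm with its signal to noise.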 Conditions: higher = more signal.
In assay [5] the target is Carbonic anhydrase 2 (Homo sapiens) (UniProt P00918). The experiment in a line: CAII small-molecule binders, profiling panel, biochemical, small-molecule microarray, Alexa647-labelled CAII (AID 1122). To be noted: CAII-A647 binding fluorescence, higher = more signal.
Assay [6] is described as follows: COS7 lysate on small-molecule microarray, probe aHis, 635 nm (AID 1123).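 Further: z-score combines 667nm fluorescence intensity with signal-to-noise per printed compound spot.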 Conditions: COS7 cell lysate, fluorescence, higher = more signal.
Assay [7] in a line: compound binding in COS7 lysate, probe aLAP1, primary screen, cell lysate, small-molecule microarray (AID 1124).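 Further: lysate comes from COS7 cells expressing LAP1 and is applied at 0.3 µg/mL; score merges spot fluorescence near 667 nm with signal-to-noise over triplicate slides.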 Conditions: probe aLAP1, fluorescence, higher = more signal.
Assay [8] has as its system Sam68 (KHDRBS1). The experiment in a line: Sam68 small-molecule binders, primary screen, biochemical, small-molecule microarray, 635 nm fluorescence (AID 1125).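 Further: score merges 667 nm channel intensity with signal to noise over triplicate slides.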 To be noted: small-molecule microarray binding, higher = more signal.
For assay [9], the system named is Chordin-like protein 2 (CHRDL2). Description: CHRDL2 small-molecule binders, primary screen, biochemical, small-molecule microarray, 635 nm fluorescence (AID 1126).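 Further: printed compound slides probed with Chrdl2 protein at 4 µg/mL for 1 h at 4 C; score merges 667 nm emission intensity with signal to noise over three replicate slides.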 To be noted: small-molecule microarray binding, fluorescence 635 nm; higher = more signal.
For assay [10], the target named is Concanavalin-A (Canavalia ensiformis) (UniProt P02866). Description: ConA small-molecule binders, primary screen, artefact control for SMM control protein annotation, biochemical, small-molecule microarray, Alexa647 label, 635 nm (AID 1127).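 Further: z combines 667 nm emission intensity with signal-to-noise across three replicate slides.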 Conditions: ConA-A647 binding fluorescence, higher = more signal.
A short description of assay [11]: anti-His antibody binders, primary screen, artefact control for SMM control protein annotation, biochemical, small-molecule microarray, 635 nm fluorescence (AID 1128).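 Further: score merges feature fluorescence with signal-to-noise for each printed compound spot.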 Conditions: anti-His Alexa647 antibody binding, higher = more signal.
For assay [12], the system named is Human papillomavirus type 1a E7 protein (residues 1-88). Description: HPV1a E7 small-molecule binders, primary screen, biochemical, small-molecule microarray, residues 1-88, 635 nm (AID 1129). Conditions: small-molecule microarray binding, fluorescence 635 nm; higher = more signal.
The target in assay [13] is Focal adhesion kinase 1 (Homo sapiens) (UniProt Q05397). The experiment in a line: small-molecule microarray binders of FAK, primary screen, biochemical, 635/667 nm fluorescence, BSA, DTT (AID 1130).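 Further: composite of spot emission at 667 nm and signal to noise over triplicate slides.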 Conditions: PTK2 binding, 635 nm fluorescence, higher = more signal.
In assay [14] the test system is Fibrinogen (Alexa647-labelled). Description: fibrinogen binders on compound microarrays, profiling panel, artefact control for SMM control-protein annotation, biochemical, small-molecule microarray, 635/667 nm fluorescence (AID 1131).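 Further: z-score merges 667 nm fluorescence with per-spot signal-to-noise over triplicate slides.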 Conditions: fibrinogen-A647 binding fluorescence, higher = more signal.
Assay [15] concerns the target Follistatin (Homo sapiens) (UniProt P19883). Description: follistatin binders on small-molecule microarrays, primary screen, biochemical, small-molecule microarray, 635/667 nm fluorescence (AID 1132). Conditions: FST binding, 635 nm fluorescence, higher = more signal.
Assay [16] deals with Fibroblast growth factor 2 (Homo sapiens) (UniProt P09038). The experiment in a line: FGF2 binders on small-molecule microarrays, primary screen, biochemical, small-molecule microarray, 635/667 nm fluorescence (AID 1133). Conditions: small-molecule microarray binding, FGF2, fluorescence 635/667; higher = more signal.
Assay [17] can be described thus: mitochondrial membrane potential change in A549 cells, profiling panel, cell-based, JC-1 fluorescence, basal, 24 h, 100 nL (AID 1138).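 Further: A549 lung adenocarcinoma cells under basal conditions with no added stimulus; test concentration not given here.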 To be noted: higher = more signal.
Assay [18] relates to Lefty1. Description: Lefty1 binders on small-molecule microarrays, primary screen, biochemical, small-molecule microarray, 635/667 nm fluorescence (AID 1139). To be noted: small-molecule microarray binding, fluorescence 635/667; higher = more signal.
For assay [19], the system named is wheat germ agglutinin (Triticum aestivum), Alexa647-labelled. The experiment in a line: wheat germ agglutinin binders on compound microarrays, profiling panel, artefact control for SMM control-protein annotation, biochemical, small-molecule microarray, 635/667 nm fluorescence (AID 1140).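 Further: score merges 667 nm feature emission with signal to noise over triplicate slides.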 To be noted: WGA-A647 binding, 635 nm fluorescence, higher = more signal.
The target of assay [20] is Luciferin 4-monooxygenase (Photinus pyralis) (UniProt P08659). Description: firefly luciferase enzyme inhibitors, primary screen, biochemical, luminescence, purified enzyme, 2006 set (AID 1141).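 Further: cell-free assay with purified firefly luciferase at 100 ng per well in PBS; test concentration not given here.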 To be noted: SteadyGlo luminescence, 30 min, higher = more signal, called active from +8 up or from −8 down.

Active and inactive are the calls of the source.

Sequence of Albumin (Bos taurus) (P02769 whole entry, looked up): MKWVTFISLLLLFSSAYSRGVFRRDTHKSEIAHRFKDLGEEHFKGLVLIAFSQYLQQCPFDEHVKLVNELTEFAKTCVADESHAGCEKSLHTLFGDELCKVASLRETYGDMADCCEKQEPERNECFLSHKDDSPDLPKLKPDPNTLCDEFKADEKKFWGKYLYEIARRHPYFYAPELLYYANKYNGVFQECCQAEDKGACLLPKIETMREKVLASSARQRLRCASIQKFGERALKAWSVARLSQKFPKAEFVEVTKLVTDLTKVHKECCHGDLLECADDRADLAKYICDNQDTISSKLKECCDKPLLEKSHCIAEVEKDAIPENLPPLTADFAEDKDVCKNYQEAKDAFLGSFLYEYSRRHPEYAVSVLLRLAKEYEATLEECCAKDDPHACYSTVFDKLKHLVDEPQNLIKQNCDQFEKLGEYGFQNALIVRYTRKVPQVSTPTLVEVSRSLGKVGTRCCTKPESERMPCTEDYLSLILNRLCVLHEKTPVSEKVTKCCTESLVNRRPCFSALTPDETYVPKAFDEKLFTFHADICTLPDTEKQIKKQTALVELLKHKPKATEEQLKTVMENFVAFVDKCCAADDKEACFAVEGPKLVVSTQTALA
Sequence of Luciferin 4-monooxygenase (Photinus pyralis) (P08659 whole entry, looked up): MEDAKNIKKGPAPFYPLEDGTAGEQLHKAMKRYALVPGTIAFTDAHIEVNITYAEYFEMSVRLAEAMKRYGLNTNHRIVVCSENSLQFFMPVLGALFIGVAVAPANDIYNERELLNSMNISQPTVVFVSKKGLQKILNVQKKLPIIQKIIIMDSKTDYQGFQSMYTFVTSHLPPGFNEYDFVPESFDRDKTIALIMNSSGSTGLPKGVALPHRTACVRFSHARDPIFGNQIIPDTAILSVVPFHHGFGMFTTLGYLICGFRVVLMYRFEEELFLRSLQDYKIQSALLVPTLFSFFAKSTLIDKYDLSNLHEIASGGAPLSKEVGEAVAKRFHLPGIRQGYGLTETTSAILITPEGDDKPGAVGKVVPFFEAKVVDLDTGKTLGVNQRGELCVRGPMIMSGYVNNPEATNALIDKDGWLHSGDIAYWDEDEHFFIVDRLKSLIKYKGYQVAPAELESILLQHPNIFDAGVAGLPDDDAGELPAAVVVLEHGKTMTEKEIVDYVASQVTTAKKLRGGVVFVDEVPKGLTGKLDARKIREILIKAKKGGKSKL
Sequence of Follistatin (Homo sapiens) (P19883 whole entry, looked up): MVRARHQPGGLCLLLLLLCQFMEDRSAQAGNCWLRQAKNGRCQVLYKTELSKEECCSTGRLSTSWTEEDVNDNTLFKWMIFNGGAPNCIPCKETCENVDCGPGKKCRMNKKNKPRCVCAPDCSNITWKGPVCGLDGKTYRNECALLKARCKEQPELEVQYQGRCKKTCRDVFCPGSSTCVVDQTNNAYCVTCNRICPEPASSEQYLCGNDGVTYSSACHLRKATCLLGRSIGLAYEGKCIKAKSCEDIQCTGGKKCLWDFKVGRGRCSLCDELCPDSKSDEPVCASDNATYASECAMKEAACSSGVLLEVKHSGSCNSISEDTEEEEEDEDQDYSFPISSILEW
Sequence of Concanavalin-A (Canavalia ensiformis) (P02866 whole entry, looked up): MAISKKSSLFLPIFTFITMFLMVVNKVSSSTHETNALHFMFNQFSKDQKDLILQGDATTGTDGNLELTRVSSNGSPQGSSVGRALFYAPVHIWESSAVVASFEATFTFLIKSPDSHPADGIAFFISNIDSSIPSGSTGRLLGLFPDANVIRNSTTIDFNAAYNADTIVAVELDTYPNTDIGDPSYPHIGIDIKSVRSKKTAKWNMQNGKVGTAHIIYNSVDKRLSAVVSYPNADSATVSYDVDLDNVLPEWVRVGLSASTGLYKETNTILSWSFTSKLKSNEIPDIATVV
Sequence of Focal adhesion kinase 1 (Homo sapiens) (Q05397 whole entry, looked up): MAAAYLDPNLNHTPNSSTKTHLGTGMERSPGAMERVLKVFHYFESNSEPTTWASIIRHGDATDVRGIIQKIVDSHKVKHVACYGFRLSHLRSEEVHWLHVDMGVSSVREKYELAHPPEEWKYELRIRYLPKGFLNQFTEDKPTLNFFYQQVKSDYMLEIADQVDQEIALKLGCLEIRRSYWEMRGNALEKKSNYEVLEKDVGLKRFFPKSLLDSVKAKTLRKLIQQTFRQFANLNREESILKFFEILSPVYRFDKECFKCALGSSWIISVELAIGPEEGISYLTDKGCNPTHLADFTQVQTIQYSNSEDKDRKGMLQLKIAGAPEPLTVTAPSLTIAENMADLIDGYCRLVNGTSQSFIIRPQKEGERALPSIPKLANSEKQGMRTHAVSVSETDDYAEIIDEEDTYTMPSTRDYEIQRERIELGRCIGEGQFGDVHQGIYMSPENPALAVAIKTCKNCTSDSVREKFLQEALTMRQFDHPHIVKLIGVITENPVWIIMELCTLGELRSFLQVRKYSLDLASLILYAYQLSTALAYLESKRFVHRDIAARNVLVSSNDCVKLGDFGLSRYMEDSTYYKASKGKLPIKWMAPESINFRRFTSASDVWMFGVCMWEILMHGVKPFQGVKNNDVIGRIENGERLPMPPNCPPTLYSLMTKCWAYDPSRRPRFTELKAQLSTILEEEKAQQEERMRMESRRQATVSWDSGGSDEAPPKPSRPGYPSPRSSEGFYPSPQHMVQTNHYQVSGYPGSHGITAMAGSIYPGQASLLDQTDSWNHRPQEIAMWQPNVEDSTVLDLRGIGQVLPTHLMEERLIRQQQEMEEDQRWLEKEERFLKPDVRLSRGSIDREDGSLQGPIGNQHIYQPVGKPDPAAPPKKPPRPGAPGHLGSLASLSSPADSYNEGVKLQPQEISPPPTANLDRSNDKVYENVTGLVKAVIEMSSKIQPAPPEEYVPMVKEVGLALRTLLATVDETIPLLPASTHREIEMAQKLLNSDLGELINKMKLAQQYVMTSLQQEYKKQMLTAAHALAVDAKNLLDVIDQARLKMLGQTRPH
Sequence of Fibroblast growth factor 2 (Homo sapiens) (P09038 whole entry, looked up): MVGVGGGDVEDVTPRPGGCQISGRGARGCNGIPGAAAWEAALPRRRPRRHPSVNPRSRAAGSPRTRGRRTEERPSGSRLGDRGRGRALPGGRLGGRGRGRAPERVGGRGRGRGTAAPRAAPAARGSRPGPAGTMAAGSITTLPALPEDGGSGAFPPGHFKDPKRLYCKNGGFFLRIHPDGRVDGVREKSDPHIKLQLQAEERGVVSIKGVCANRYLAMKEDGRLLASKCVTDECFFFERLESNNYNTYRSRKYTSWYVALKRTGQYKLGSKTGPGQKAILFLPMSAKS

With `COc1ccc([Si](C)(C)[C@H]2[C@H](CC(=O)N3CCC[C@H]3CO)O[C@@]3(C(=O)N(Cc4ccc(N5CCOC5=O)cc4)c4ccccc43)[C@@H]2C)cc1`, the composite z-score is -0.195 in assay [1]; 0.336 in [3]; -0.075 in [4]; 0.364 in assay [5]; 1.89 in assay [6]; 0.145 in assay [7]. For the same compound, the composite z-score in [8] amounted to 1.34; in [9] it was 0.731; in assay [10], 0.618; in assay [11], 2.43; in [12], 1.18; in assay [13], 0.395. Besides, the composite z-score in [14] was found to be 0.692; in [15], 1.34; in assay [16], 1.56; in assay [18] it was 1.16; in assay [19], 0.697. In addition, the composite Z-score in [2] was -0.0549 (inactive). Besides, the values for the z-score in assay [17] and in assay [20] were 2.59 and 0.31 (inactive), respectively.

Regarding `O=c1cccc(-c2ccc([N+](=O)[O-])cc2)o1`, the composite z-score in assay [1] was -0.293; in [3], 0.0692; in assay [4], -0.154; in assay [5], 0.365; in [6] it was 0.403; in assay [7], 0.633. Also, the composite z-score in [8] is 0.795; in assay [9], 0.075; in [10], -0.549; in [11] it was 0.504; in assay [12], 0.963; in assay [13] it was 0.21. The composite z-score in assay [14] was -0.301; in [15], 1.28; in [16], 1.05; in assay [18], 1.4; in assay [19], 0.301. Also, in assay [2], the composite Z-score is 0.46 (inactive). Moreover, the z-score in assay [17] was -0.233; in assay [20] it was 1.68 (inactive).

With `CCOc1cc(C(O)C2C=CC3C(=O)NC(=O)C3N2Nc2ccc(Cl)cc2Cl)ccc1O` (stereo not given), the composite z-score in assay [1] is -0.671; in assay [3], -0.152; in assay [4], -0.0601; in assay [5], 0.797; in [6], 1.23; in [7] it was -0.587. The composite z-score in assay [8] was -1.94; in assay [9], -0.157; in [10], -0.915; in assay [11], -0.254; in assay [12], -0.537; in [13], 0.725. Further, the composite z-score in [14] was 0.332; in assay [15] it was -0.403; in assay [16], -0.744; in assay [18] it was -1.33; in assay [19], 0.235. For the same compound, the composite Z-score in assay [2] was 0.568 (inactive). Further, the results for the z-score in assay [17] and in assay [20] were -0.262 and 0.445 (inactive), respectively.

On to `[N-]=[N+]=Nc1ccccc1C[C@]1(C(=O)NCCN2CCOCC2)COC(c2ccc(OCCCO)cc2)=N1`, for which the composite z-score in [1] is 0.18; in assay [3] it was -0.0745; in assay [4], 0.0328; in assay [5], 0.348; in [6], 1.87; in assay [7] it was 1.26. The composite z-score in [8] worked out at 1.15; in assay [9], 0.376; in assay [10] it was 1.1; in assay [11], 1.34; in assay [12] it was 1.26; in assay [13], 0.696. In addition, the composite z-score is 0.649 in assay [14]; 1.02 in [15]; 1.04 in [16]; -0.494 in assay [18]; 0.607 in [19]. Moreover, the composite Z-score in [2] is -0.34 (inactive). The results for the z-score in assay [17] and in assay [20] were 2.08 and -2.91 (inactive), respectively.

On to `COc1cc(C(O)C2C=CC3C(=O)N(C)C(=O)C3N2Nc2ccccc2)cc(OC)c1OC` (stereo not given), for which the composite z-score in assay [1] is 0.785; in assay [3], 0.962; in [4], 0.106; in assay [5] it was 0.818; in [6], 3.2; in assay [7], 0.708. Moreover, the composite z-score is 1.11 in [8]; -0.0836 in [9]; 1.01 in assay [10]; 2.78 in assay [11]; 1.23 in assay [12]; 1.05 in assay [13]. Also, the composite z-score in [14] is 1; in assay [15], 0.568; in assay [16], -0.397; in [18], -0.714; in [19], 1.14. Moreover, the composite Z-score in assay [2] was -0.014 (inactive). Also, the figures for the z-score in assay [17] and in [20] were 0.29 and -1.36 (inactive), respectively.
